# Reference: PubChem BioAssay (NCI)
# About 83,000 compounds went through this panel and 20% of them were active in at least one assay; those are over-represented in the sample as a whole.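 Growth was measured after 48 h exposure to one concentration of compound in 96-well plates. Values under 10 count as active.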 Calls of active or inactive are those of the source.
# Test system: HCT-15 colon
# Assay: NCI-60 one-dose screen, 48 h (100 = growth as untreated, 0 = no growth, -100 = all killed)
# Details: 10 µM unless noted
row,SMILES,growth
1,CC1=C(CNO)C2=C(C)C3(CC3)[C@@](C)(O)C(=O)C2=C1,12.1% (inactive)
2,COc1ccc(O)c(CNC(=O)CN2CCCC2=O)c1,103% (inactive)
3,CN1CCCCC1C(C)(O)c1ccccc1 (configuration not stated),100% (inactive)
4,COC(=O)CC[C@H](Cc1ccccc1)NC(=O)c1csc([C@@H](C[C@H](C(C)C)N(C)C(=O)[C@@H](NC(=O)[C@H]2CCCCN2C)C(C)C)OC(C)=O)n1,57.6% (inactive)
5,COc1ccc(N(CC(=O)NCCC[Te]c2ccccc2)C(=O)CNC(=O)OC(C)(C)C)cc1,11.3% (inactive)
6,COC(=O)[C@@H](C)C[C@H](Cc1ccccc1)NC(=O)c1csc([C@@H](C[C@H](C(C)C)N(C)C(=O)[C@@H](NC(=O)[C@H]2CCCCN2C)C(C)C)OC(C)=O)n1,15% (inactive)
7,COC1OC(CO)C(O)C(O)[CH]1[Hg][O]C(C)=O (configuration not stated),87.1% (inactive)
8,CC12CC=CCC1CCC1C2CCC2(C)C(c3ccc(=O)oc3)CCC12O (configuration not stated),-66.3% (active)
9,O=C1C2CC=CCC2C(=O)N1SC(Cl)(Cl)Cl (configuration not stated),67.3% (inactive)
10,CCOC(=O)[C@@H](C)C[C@H](Cc1ccccc1)NC(=O)c1nc([C@@H](C[C@H](C(C)C)N(C)C(=O)[C@@H](NC(=O)[C@H]2CCCCN2C)C(C)C)OC(C)=O)sc1CCOCc1ccccc1,-30.5% (active)
11,COP(=S)(N1CC1)N1CC1,109% (inactive)
12,COC(=O)[C@@H](C)C[C@H](Cc1ccccc1)NC(=O)c1nc([C@@H](C[C@H](C(C)C)N(C)C(=O)[C@@H](NC(=O)[C@H]2CCCCN2C)C(C)C)OC(C)=O)sc1C(C)C,5.69% (active)
13,COC(=O)[C@@]1(O)C[C@H]2O[C@]1(C)n1c3ccccc3c3c4c(c5c6ccccc6n2c5c31)C(=O)NC4,-29.3% (active)
14,N/C(=N\N=C\c1ccc(-c2ccccc2)cc1)N[N+](=O)[O-],31.6% (inactive)
15,COc1ccc([As]=[As]c2ccc(OC)c(NCS(=O)(=O)O)c2)cc1NCS(=O)(=O)O (configuration not stated),-72.2% (active)
16,C1CCC([PH+](C2CCCCC2)C2CCCCC2[PH+](C2CCCCC2)C2CCCCC2)CC1.O=C(C1[CH-]CCCC1)C1CCCC[N-]1.[Au] (configuration not stated),2.02% (active)
17,O=P1(NCCCl)OCCCN1CCCl (configuration not stated),98.9% (inactive)
18,O=C([O][Hg][c]1ccccc1)c1ccccc1,-62.7% (active)
19,CC(CO)NC1CCCCC1 (configuration not stated),100% (inactive)

row,SMILES,growth
1,C[C@@]12CC=C3c4nc(Nc5cccc(O)c5)sc4CC[C@]3(C)[C@H]1CC[C@]1(C)C(=O)CC[C@@H]21,-47.9% (active)
2,COC(=O)[C@@H](C)C[C@H](Cc1ccccc1)NC(=O)c1csc([C@@H](C[C@H](C(C)C)N(C)C(=O)[C@@H](NC(=O)[C@H]2CCCCN2C)c2ccc(F)cc2)OC(C)=O)n1,15.5% (inactive)
3,OCCCCCNC1CCCCC1,96.1% (inactive)
4,COc1cc(/C=C/[N+](=O)[O-])c([N+](=O)[O-])cc1OC,-45.2% (active)
5,NC(CCl)CCl,87.3% (inactive)
6,O=[N+]([O-])CC(c1ccccc1Cl)c1c(-c2ccccc2)[nH]c2ccccc12 (configuration not stated),22.8% (inactive)
7,C#Cc1ccc2c(c1)C(c1ccccc1)=NCC(=O)N2C,26.4% (inactive)
8,CN(C)C(=O)Oc1ccccc1,98.1% (inactive)
9,OCCNC(Cc1ccccc1)c1ccc2c(c1)OCO2 (configuration not stated),100% (inactive)
10,Nc1ccc2c(c1)Cc1cc(Br)ccc1-2,101% (inactive)
11,C#Cc1ccc2c(c1)C(c1ccccc1F)=NCC(=O)N2C,28% (inactive)
12,O=C([O][Hg][CH2]C1OCCOC1[CH2][Hg][O]C(=O)c1ccccc1)c1ccccc1 (configuration not stated),-79.5% (active)
13,C[C@@H]1O[C@@H](O[C@H]2C[C@@H](O)[C@]3(CO)C4C(CC[C@]3(O)C2)[C@@]2(O)CC[C@H](C3=CC(=O)OC3)[C@@]2(C)C[C@H]4O)[C@H](O)[C@H](O)[C@H]1O (some centres not stated),-74.6% (active)
14,CC1=C(CN)C2=C(C)C3(CC3)[C@@](C)(O)C(=O)C2=C1,96.4% (inactive)
15,COC(C(=O)[C@@H](O)[C@@H](C)O)[C@@H]1Cc2cc3cc(O[C@H]4C[C@@H](O[C@H]5C[C@@H](O)[C@H](O)C(C)O5)[C@H](O)C(C)O4)c(C)c(O)c3c(O)c2C(=O)[C@H]1O[C@H]1C[C@@H](O[C@H]2C[C@@H](O[C@H]3C[C@@H](O)[C@@H](O)C(C)O3)[C@@H](O)C(C)O2)[C@H](O)C(C)O1 (some centres not stated),47.7% (inactive)
16,C[C@]12CC[C@@H]3c4ccc(Oc5nc(N6CC6)nc(N6CC6)n5)cc4CC[C@H]3[C@@H]1CCC2=O,37.4% (inactive)
17,CC(=O)Nc1ccc(NC(=O)c2ccc([As](O)O)cc2)cc1,85% (inactive)
18,CCC(C)(C)[C@H](NC(=O)[C@H]1CCCCN1C)C(=O)N(C)[C@H](C[C@@H](OC(C)=O)c1nc(C(=O)N[C@@H](Cc2ccccc2)C[C@H](C)C(=O)O)cs1)C(C)C,6.87% (active)
